An excerpt weighted towards active compounds, which were near 4.3% of everything screened.
DRD3 agonist – D3 dopamine receptor (human) agonism; max activation, %; AID 652048; actives 0.58% (n = 410,000); P35462; D3R DiscoveRx beta-arrestin cells, luminescence, 90 min; in the data active = max activation above about 30%; note: 0% is about no effect
Target sequence (P35462 whole entry, looked up): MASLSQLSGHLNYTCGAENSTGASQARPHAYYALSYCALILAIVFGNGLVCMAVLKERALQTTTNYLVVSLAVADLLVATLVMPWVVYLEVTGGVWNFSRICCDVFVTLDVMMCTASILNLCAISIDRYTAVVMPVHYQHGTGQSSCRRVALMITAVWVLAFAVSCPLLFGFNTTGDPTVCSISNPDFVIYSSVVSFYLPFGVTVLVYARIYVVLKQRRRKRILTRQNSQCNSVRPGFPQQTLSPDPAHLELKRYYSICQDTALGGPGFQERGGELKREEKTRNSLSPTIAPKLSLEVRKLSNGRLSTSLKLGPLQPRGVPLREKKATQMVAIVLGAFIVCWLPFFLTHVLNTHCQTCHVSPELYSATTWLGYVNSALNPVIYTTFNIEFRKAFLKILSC
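Agonist mode: compounds and dopamine controls were applied to plated cells for 90 min at 37 degrees C after an overnight attachment at 1500 cells/well. Luminescent read-out followed 30 - 60 minutes at room temperature with DiscoveRx detection reagent.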
DRD3 antagonist – D3 dopamine receptor (human) antagonism; AID 652054; actives 2.5% (n = 360,000); max response, negative = inhibition, %; D3R cells, DiscoveRx beta-arrestin luminescence, antagonist mode; hits give low values; P35462; in the data active = max response below about -50%; inconclusive = no clear call, values can overlap the other calls; note: % is set by controls: 0 for no effect and ±100 for the full control effect
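Cells expressing the human receptor were seeded at 1500 cells/well, incubated overnight at 37 degrees C in 5% CO2, then exposed to library compounds with dopamine controls for 90 minutes at 37 degrees C before luminescent detection.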
GLP1R inv ag – inverse agonists of human GLP-1 receptor; HEK293 GLP-1R CRE-luciferase, luminescence, 24 h; GLP-1R form is constitutively active; Potency, µM (series often up to 38.3 µM), for the others: at the top dose activity change, negative = inhibition, hits mostly inhibitors; actives 1.6% (n = 410,000); AID 624417; note: potency is the fitted concentration of half-maximal effect; % is set by controls: 0 for no effect and ±100 for the full control effect; nearly all actives have a fitted effect of over 55% in size
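Inverse agonism was detected as reduced cAMP-driven luciferase luminescence after 24 h compound treatment. The cells were HEK293 clones expressing constitutively active human GLP-1R with the reporter. Reporter-only and GPR119 cell lines served as counterscreen controls.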
GLP1R ag – activates the human GLP-1 receptor. P43220. HEK293 GLP-1R CRE-luciferase, luminescence, 4-6 h; cells express a hypersensitive GLP-1R form. Potency, µM (titrated, usually from 45.6 µM), for the others: at the top dose activation, hits mostly activators. AID 624172. actives 0.007% (n = 380,000); note: potency is the fitted concentration of half-maximal effect; % of control where 0% means no effect
* marks the source's active call; other numbers are inactive results; ? = inconclusive; / = no result shown; ! = not confirmed by another sample. Unless noted, calls come from the whole dose curve; as a rule, active = well fitted curve in the direction sought with a large enough effect; inconclusive = small, poorly fitted or top-dose-only effect, or another doubt; inactive = no such curve, though single readings can be large; an effect the other way counts as inactive or inconclusive.

SMILES	DRD3 agonist	DRD3 antagonist	GLP1R inv ag	GLP1R ag
Fc1ccccc1CCNCc1cccc(Cl)c1Cl	-31.6	-57.6*	?	4.3%
O=C([O-])c1ccc(-[n+]2c(-c3ccccc3)cc(-c3ccccc3)cc2-c2ccccc2)cc1	54.7*	-15.5	10.6%	-2.8%
COc1ccc(CNCC(=O)N2CCC3(CC2)OCCO3)cc1	-5.2	-8.3	2.5%	2.9%
Cc1ccc(S(=O)(=O)N(C)C[C@H]2Oc3c(NC(=O)Nc4cccc5ccccc45)cccc3C(=O)N([C@@H](C)CO)C[C@@H]2C)cc1	-11.7	1.4	?	-4.3%
Cc1cc(C)cc(N2C(=O)NC(=O)/C(=C\c3cccn3-c3ccccc3)C2=O)c1	-3.4	?	?	-19.0%
CN1C[C@H](CO)C=C2c3cccc4[nH]cc(c34)C[C@H]21	-14.3	-78.1*	-2.4%	-3.7%
O=[N+]([O-])c1ccc(NC2CCN(Cc3ccccc3)CC2)c2ccncc12	-25.2	-73.7*	6.7%	7.4%
CCCCCCCCN1C(=O)[C@H](CC(=O)N2CCCCC2)C[C@@]2(C(=O)OCC)CCCC=C12	2.1	-15.8	?	-2.3%
CC(C)C[C@H]1C(=O)N2CCCC2[C@]2(O)O[C@](NC(=O)[C@@H]3C=C4c5cccc6[nH]cc(c56)CC4N(C)C3)(C(C)C)C(=O)N12 (stereo partly drawn)	13.7	?	24.4%	5.2%
CCCCCCCSc1cc(OC)c(CCNC)cc1OC	-19.8	-10.0	?	-17.1%
O=C(CNC(=O)c1cccc(S(=O)(=O)N2CCc3ccccc32)c1)Nc1ccccc1Br	-2.2	?	?	-5.9%
Fc1ccccc1CCNCc1ccccc1	-5.1	-3.3	5.3%	6.7%
CC(N)Cc1ccc2c(c1)OCO2 (stereo not drawn)	-5.5	/	/	18.9%
CCOc1ccc(N(C(C)C(=O)Nc2cc(Cl)ccc2OC)S(C)(=O)=O)cc1 (stereo not drawn)	-0.7	/	?	/
CCCCCCCCCCCCCCCC[n+]1ccccc1	/	?	3.55µM*	-7.3%
CCn1c(O)c(N=Nc2ccc(S(=O)(=O)N3CCOCC3)cc2)c(=O)n(CC)c1=S	-5.3	-70.9*	?	1.4%
O=C(Nc1ccc(Br)cc1)c1ccc(F)c(S(=O)(=O)N2CCCc3ccccc32)c1	5.7	/	3.16µM*	/
CN(C)C(=O)Oc1c(Cl)cc(Cl)c2ccccc12	2.8	7.7	11.2µM*	-1.8%
CCc1ccc(NC(=O)c2ccc(F)c(S(=O)(=O)N3CCc4ccccc4C3)c2)cc1	1.2	/	8.91µM*	/
C[C@@H]1[C@H](O)[C@@H](C)C=CC=CCCC=CC=CC=CC=C[C@H](O[C@H]2O[C@@H](C)[C@H](O)[C@@H](N)[C@@H]2O)CC2O[C@](O)(C[C@@H](O)[C@H](O)CC[C@@H](O)C[C@@H](O)C[C@@H](O)CC(=O)O[C@H]1C)C[C@H](O)[C@H]2C(=O)O	/	/	/	5.9%
CCc1cc(-c2nnn(CCC3COCCO3)c2CC)cc(CC)c1-c1cn(Cc2ccc3ccccc3c2)nn1 (stereo not drawn)	8.3	2.5	?	9.9%
O=C(Nc1ccc(Br)cc1)c1cccc(S(=O)(=O)N2CCc3ccccc32)c1	-15.4	/	2µM*	/
CCC(=O)O[C@H]1[C@@H](N2CCCCC2)C[C@H]2[C@@H]3CC[C@H]4C[C@H](OC(C)=O)[C@@H](N5CCCCC5)C[C@]4(C)[C@H]3CC[C@@]21C	-15.0	/	/	/
Cc1cc(C)cc(N2C(=O)NC(=O)/C(=C\c3cccn3-c3ccc(Cl)cc3)C2=O)c1	-3.0	-71.6*	0.5%	-21.4%
NCCc1cc(O)c(O)cc1O	-9.9	-68.2*!	1.4%	-3.5%
SMILES	DRD3 agonist	DRD3 antagonist	GLP1R inv ag	GLP1R ag
CCCCCSc1cc(OC)c(CCNC)cc1OC	-14.2	?	3.98µM*	-6.5%
CCn1c(O)c(N=Nc2cccc(S(=O)(=O)N3CCOCC3)c2)c(=O)n(CC)c1=S	4.1	-6.9	12.3%	-0.1%
CCC(CC)c1nnc(NC(=O)CC(C)c2ccccc2)s1 (stereo not drawn)	5.0	21.4	10µM*	-1.0%
CN(C)C(=O)Oc1ccc(Cl)c2cccnc12	-1.5	14.0	-1.0%	0.5%
O=C1C=C2C=C[C@@H]3C[C@@]2(O1)[C@H]1CCCCN31	-16.3	/	/	/
COc1ccc(C(=O)O)cc1OC	2.3	19.4	-0.7%	-0.9%
CCCCCCC[n+]1ccc(-c2cc[n+](CCCCCCC)cc2)cc1	-14.0	-2.1	-26.5%	0.6%
CC12CCCCC1=[N+]([O-])CN2O (stereo not drawn)	0.5	-61.9*	5.0%	-8.3%
CN(C)CCCCCCN(C)C (tested in a mixture with another compound)	8.4	/	/	/
O=C(O)c1cc[c]([Hg][Cl])cc1	-59.4	-64.7*	13.1%	6.0%
CCc1ccc(NC(=O)c2ccc(F)c(S(=O)(=O)N3CCC4(CC3)OCCO4)c2)cc1	12.1	/	?	/
COc1ccc(NC(=O)CN2C3CCC2CC(O)(c2cccnc2)C3)cc1OC (stereo not drawn)	0.9	-29.9	23.6%	8.3%
O=C1NC(=O)N(Cc2ccc(F)cc2)C(=O)/C1=C\c1ccc([N+](=O)[O-])s1	-12.8	-55.5*	-9.0%	-1.3%
CCC(=NCCc1c[nH]c2ccccc12)c1c(O)n(C)c(=O)n(C)c1=O	65.2*	28.6	0.0%	8.1%
Nc1c(C(=O)NCCCc2ccccc2)c2nc3ccccc3nc2n1Cc1cccs1	35.4*	22.7	0.0%	-1.4%
O=C1OC2(c3cc(Br)c(O)cc3Oc3c2cc(Br)c(O)[c]3[Hg])c2ccccc21 (stereo not drawn)	2.8	/	/	/
CCN(CC)C(=O)[C@@H]1C=C2c3cccc4[nH]cc(c34)C[C@H]2N(C)C1	51.4*	/	/	-9.3%
COc1ccc(CCN)cc1O	-52.4	-15.9	-6.0%	6.3%
CCOCCCNC(=O)CN1C2CCC1CC(O)(c1ccc(OC)cc1)C2 (stereo not drawn)	-29.4	-72.3*	-12.6%	1.4%
C/C1=C\[C@@H](C)C/C=C/[C@H]2[C@@H]3O[C@]3(C)[C@@H](C)[C@H]3[C@H](Cc4c[nH]c5ccccc45)NC(=O)[C@]32C(=O)/C=C/C(=O)[C@@H]1O	-46.3	-51.0*	?	-7.9%
O=C(NCCSc1c(-c2ccc(F)cc2)[nH]c2ccccc12)c1ccc(S(=O)(=O)N2CCOCC2)cc1	2.6	/	?	/
CCC1Nc2ncnc(N3CCN(c4ccccn4)CC3)c2N(Cc2ccc(Br)cc2)C1=O (stereo not drawn)	-96.2	-142.4*	?	-4.5%
COc1ccc(CNS(=O)(=O)c2cc3c(cc2C)N(C)CCO3)cc1	1.1	16.9	7.94µM*	7.2%
O=C(NN=Cc1ccc(N(CCCl)CCCl)cc1)C(=O)c1c[nH]c2ccccc12	4.7	3.2	5.62µM*	6.3%
S=P(N1CCOCC1)(N1CC1)N1CC1	34.1*	-0.9	?	-1.1%
O=C(C1CCN(S(=O)(=O)c2ccc(Br)s2)CC1)N1CCN(c2cccc(C(F)(F)F)c2)CC1	-1.2	/	?	/

From PubChem
